This passage reports growth inhibition results from PubChem BioAssay (NCI).

About 79,000 compounds went through this panel and 15% of them were active in at least one assay; those are over-represented in the sample as a whole. A number with no mark means an inactive call. Active and inactive are the calls of the source. Cut-off read from the data, not from the text of the source: active = growth inhibition above about 70%; inactive = the rest.

This test in a line: NCI Yeast Anticancer Drug Screen. Data for the mgt1 strain (AID 153). To be noted: S. cerevisiae mgt1 mutant growth inhibition, stronger effect = higher value. Here is the method: Growth inhibition of yeast strains with defined genetic alterations is measured as a screen for potential anti-cancer activity. Selected strains with alterations in DNA damage repair or cell cycle control were exposed to compounds and growth inhibition was measured relative to vehicle treated controls. The strain used in this assay is mgt1

Take `OC(CC(O)(C(F)(F)F)C(F)(F)F)c1ccc(C(O)CC(O)(C(F)(F)F)C(F)(F)F)cc1` (stereo not given): the growth inhibition (at 1.2 µM) was 22%; the growth inhibition (at 3.7 µM) is 22%; the growth inhibition (at 11.0 µM) is 91% (active); the growth inhibition (at 33.0 µM) was 99% (active); the growth inhibition (at 100.0 µM) was 99% (active).

As to `CN(C)CC1=Nc2cccc3cccc(c23)N1`, the growth inhibition is -9% (at 1.2 µM); -1% (at 3.7 µM); -7% (at 11.0 µM); 9% (at 33.0 µM); 87% (active) (at 100.0 µM).

As to `CCCCS(=O)(=O)Nc1ccc(Nc2c3ccccc3nc3ccccc23)c(OC)c1`, the growth inhibition runs as follows: (at 1.2 µM) -49%; (at 3.7 µM) -46%; (at 11.0 µM) -33%; (at 33.0 µM) 64%; (at 100.0 µM) 96% (active).

As to `CCCCOc1ccc2nc(C)cc(N=[N+]=[N-])c2c1`, the growth inhibition runs as follows: (at 1.2 µM) 6%; (at 3.7 µM) 7%; (at 11.0 µM) 12%; (at 33.0 µM) 32%; (at 100.0 µM) 90% (active).

`COc1cc(C2C3=C(COC3=O)Oc3cc4c(cc32)OCO4)cc(OC)c1O` (stereo not given): the growth inhibition reads like this: (at 1.2 µM) 0%; (at 3.7 µM) -2%; (at 11.0 µM) 15%; (at 33.0 µM) -2%; (at 100.0 µM) 7%.

As for `CCCCCCC=C(C(=O)OCC)C(=O)OCC`, the growth inhibition (at 1.2 µM) was -1%; the growth inhibition (at 3.7 µM) was -3%; the growth inhibition (at 11.0 µM) was 0%; the growth inhibition (at 33.0 µM) is -5%; the growth inhibition (at 100.0 µM) is 13%.

Consider `CCCCCc1c(CCCC)c(=O)[nH]c2cc(CNCC(OC)OC)ccc12`, for which the growth inhibition was -15% (at 1.2 µM); -11% (at 3.7 µM); 58% (at 11.0 µM); 98% (active) (at 33.0 µM); 94% (active) (at 100.0 µM).

`O=C(/C=C/c1ccsc1)c1cccs1`: the growth inhibition reads like this: (at 1.2 µM) 3%; (at 3.7 µM) -2%; (at 11.0 µM) -4%; (at 33.0 µM) 10%; (at 100.0 µM) 92% (active).
